Results filed as inconclusive are left out. The source made the active and inactive calls. Rule for the calls: active = hit-call score of the fitted dose curve at least 0.9, where 1 is the maximum; inconclusive = response in the unintended direction; inactive = score below 0.9.

This assay in a line: NVS_IC_rCaBTZCHL: NovaScreen (NVS) Ion Channel Assay for Calcium Channel, Type L, Benzothiazepine Site (CaBTZCHL) (AID 2283337). The protocol: NVS_IC_rCaBTZCHL is a biochemical, single-readout assay that uses extracted gene-proteins from Rat cortical membranes in a tissue-based cell-free assay. Measurements were taken 1.5 hours after chemical dosing in a 48-well plate.NVS_IC_rCaBTZCHL is one of one assay component(s) measured or calculated from the NVS_IC_rCaBTZCHL assay. It is designed to make measurements of radioligand binding, a form of binding reporter, as detected with scintillation counting signals by Filter-based radiodetection technology.Data from the assay component NVS_IC_rCaBTZCHL was analyzed into 1 assay endpoint. This assay endpoint, NVS_IC_rCaBTZCHL, was analyzed in the positive analysis fitting direction relative to DMSO as the negative control and baseline of activity. Using a type of binding reporter, loss-of-signal activity can be used to understand changes in the binding as they relate to the gene Cacna1a. Furthermore, this assay endpoint can be referred to as a primary readout, because the performed assay has only produced 1 assay endpoint. To generalize the intended target to other relatable targets, this assay endpoint is annotated to the ion channel intended target family, where the subfamily is calcium channel.
Binding assays used specific radioligands (tritiated, iodinated) with non-radioactive competitive displacement ligands in agonist or antagonist protocols (as indicated) and various reference compounds and inhibitors to titrate specific binding to receptors and transporters. Most enzyme assays (CYPs, kinases, phosphatases, proteases, HDACs) used recombinant protein and specific substrates (fluorescence mostly, some colorimetric and radioactive) and inhibitors, followed by a biochemical separation of substrate and product. All assays for the biochemical HTS were initially run in duplicate at a single concentration (10 uM for CYP450 assays and 25 uM for all others). […] Each assay was run with positive and negative controls, and concurrent controls on every plate. […]
Turning to `O=S(=O)(C(Cl)(Cl)Cl)C(Cl)(Cl)Cl`, the result was inactive.

Turning to `Brc1ccc(Br)cc1`, the outcome was inactive.

For the compound `Nc1nc(N)nc(Cl)n1`, the result was inactive.

For the origin of these results see PubChem BioAssay (EPA / NIEHS).
